3 compounds from PubChem BioAssay (EPA / NIEHS) can be followed below.

As usually defined, the AC50 is the concentration at which the activity in the assay is half-maximal.

Several values for one entry are separate records, joined by “and”; a condition that tells them apart may be missing. Identical values can stand only once. Some compounds were tested as several samples or in several runs, with calls that do not always agree. Activity calls are given as the source filed them. The calls were made as follows: active = hit-call score of the fitted dose curve at least 0.9, where 1 is the maximum; inactive = score below 0.9.

Read-out in test [1]: Interleukin-1 alpha (IL1a), IL1A (gene 3552)
As to the kind of experiment: BSK_KF3CT_IL1a: BioMAP Diversity Plus: KF3CT Assay for Interleukin-1 alpha (IL1a) Biomarker Activity (AID 2283070). Particulars: primary human keratinocytes with fibroblasts; actives raise or lower the signal. In short, it runs like this:
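Readout is IL-1a level by ELISA, compared bidirectionally with DMSO as baseline. Cells: human keratinocytes co-cultured with foreskin fibroblasts, harvested 24 h post-dose.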

Read-out in test [2]: TIMP metallopeptidase inhibitor 2 (TIMP2), TIMP2 (gene 7077)
As to the kind of experiment: BSK_KF3CT_TIMP2: BioMAP Diversity Plus: KF3CT Assay for TIMP metallopeptidase inhibitor 2 (TIMP2) Biomarker Activity (AID 2283071). Particulars: primary human keratinocytes with fibroblasts; actives raise or lower the signal. In short, it runs like this: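 ELISA readout of TIMP-2 in keratinocyte plus foreskin fibroblast co-cultures (human skin primary cells), 24 h post-dose. Gain or loss of signal fitted relative to DMSO.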

Read-out in test [3]: Transforming growth factor beta 1 (TGFb1), TGFB1 (gene 7040)
The test can be described thus: BSK_KF3CT_TGFb1: BioMAP Diversity Plus: KF3CT Assay for Transforming growth factor beta 1 (TGFb1) Biomarker Activity (AID 2283072). Particulars: primary human keratinocytes with fibroblasts; actives raise or lower the signal. In short, it runs like this:
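Read-out: ELISA for TGF-b1 in keratinocyte/foreskin fibroblast human skin co-culture, 24 h after dosing; bidirectional curve fit vs DMSO baseline; gain or loss of signal scored.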

Read-out in test [4]: C-C motif chemokine 2 (Homo sapiens) (UniProt P13500)
As to the kind of experiment: BSK_KF3CT_MCP1: BioMAP Diversity Plus: KF3CT Assay for Monocyte Chemoattractant Protein 1 (MCP1/CCL2) Biomarker Activity (AID 2283073). Conditions: primary human keratinocytes with fibroblasts; actives raise or lower the signal. The procedure, abridged:
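KF3CT skin co-culture (keratinocytes/foreskin fibroblasts), 24 h post-dose; MCP-1 by ELISA; gain/loss of signal fit bidirectionally vs DMSO baseline.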

Read-out in test [5]: Matrix Metallopeptidase 9 (MMP9), MMP9 (gene 4318)
As to the kind of experiment: BSK_KF3CT_MMP9: BioMAP Diversity Plus: KF3CT Assay for Matrix Metallopeptidase 9 (MMP9) Biomarker Activity (AID 2283074).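 As to AC50: MMP9 protein level quantified by ELISA in the co-culture.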 Particulars: primary human keratinocytes with fibroblasts; actives raise or lower the signal. The procedure, abridged: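 Values come from bidirectional fitting relative to DMSO of MMP-9 levels, which were measured by ELISA. Measurements were taken 24 h after chemical dosing of a keratinocyte and foreskin fibroblast co-culture.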

Read-out in test [6]: urokinase plasminogen activator (uPA), PLAU (gene 5328)
The test can be described thus: BSK_KF3CT_uPA: BioMAP Diversity Plus: KF3CT Assay for urokinase plasminogen activator (uPA) Biomarker Activity (AID 2283075). Conditions: primary human keratinocytes with fibroblasts; actives raise or lower the signal. The procedure, abridged: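 Values derive from bidirectional fitting against DMSO controls. Keratinocyte/foreskin fibroblast co-cultures received chemical; 24 h later uPA was detected by ELISA, with SRB total-protein staining in parallel wells for overt cytotoxicity.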

Read-out in test [7]: CD40, CD40 (gene 958)
As to the kind of experiment: BSK_LPS_CD40: BioMAP Diversity Plus: LPS Assay for CD40 Biomarker Activity (AID 2283076). Conditions: primary human HUVEC with PBMC; actives raise or lower the signal. In short, it runs like this:
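ELISA readout of CD40 in HUVEC/PBMC co-culture (BSK_LPS system), 24 h post-dosing; bidirectional curve fit, DMSO baseline; parallel SRB total-protein staining for cytotoxicity.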

Read-out in test [8]: E-selectin (Homo sapiens) (UniProt P16581)
As to the kind of experiment: BSK_LPS_Eselectin: BioMAP Diversity Plus: LPS Assay for Eselectin Biomarker Activity (AID 2283077). Conditions: primary human HUVEC with PBMC; actives raise or lower the signal. The procedure, abridged:
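ELISA readout of E-selectin, 24 h post-dose, HUVEC + PBMC co-culture (LPS system). Gain or loss of signal vs DMSO baseline, bidirectional fit.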

Read-out in test [9]: Interleukin-8 (IL8), CXCL8 (gene 3576)
As to the kind of experiment: BSK_LPS_IL8: BioMAP Diversity Plus: LPS Assay for Interleukin-8 (IL8) Biomarker Activity (AID 2283078). Particulars: primary human HUVEC with PBMC; actives raise or lower the signal. The procedure, abridged: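 HUVEC + PBMC co-culture, LPS-activated; test chemicals dosed, IL-8 read by ELISA at 24 h. Bidirectional curve fit vs DMSO baseline (gain or loss of signal).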

Test [10] in a line: BSK_LPS_SRB: Viability Assessment in the BioMAP Diversity Plus: LPS Assay (AID 2283079).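 Also: total protein by sulforhodamine B absorbance as a cytotoxicity measure; measured one day after compound addition; fitted in both directions against DMSO so loss or gain of signal counts.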 Conditions: primary human HUVEC with PBMC. In short, it runs like this:
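HUVEC + PBMC co-culture, LPS-stimulated; compound 24 h. 10% TCA fix, 0.1% SRB stain, A560. Bidirectional fit vs DMSO.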

Read-out in test [11]: Interleukin-1 alpha (IL1a), IL1A (gene 3552)
As to the kind of experiment: BSK_LPS_IL1a: BioMAP Diversity Plus: LPS Assay for Interleukin-1 alpha (IL1a) Biomarker Activity (AID 2283080). Conditions: primary human HUVEC with PBMC; actives raise or lower the signal. In short, it runs like this:
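HUVEC/PBMC co-culture, LPS system; 24 h after dosing; IL-1a by ELISA; gain or loss of signal fitted bidirectionally vs DMSO baseline.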

Read-out in test [12]: Monocyte Chemoattractant Protein-1 (MCP1), CCL2 (gene 6347)
The test can be described thus: BSK_LPS_MCP1: BioMAP Diversity Plus: LPS Assay for Monocyte Chemoattractant Protein-1 (MCP1) Biomarker Activity (AID 2283081).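 As to AC50: secreted MCP-1 protein quantified by ELISA in culture supernatant.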 Conditions: primary human HUVEC with PBMC; actives raise or lower the signal. The procedure, abridged: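 ELISA read-out of MCP-1 after 24 h chemical dosing of a human umbilical vein endothelial cell/peripheral blood mononuclear cell co-culture stimulated with LPS. Gain or loss of signal fitted relative to DMSO controls.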

Test [13] can be described thus: BSK_LPS_PGE2: BioMAP Diversity Plus: LPS Assay for Prostaglandin E2 (PGE2) Biomarker Activity (AID 2283082).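 As to AC50: secreted prostaglandin E2 measured by ELISA in LPS-stimulated co-culture.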 Conditions: primary human HUVEC with PBMC; actives raise or lower the signal. In short, it runs like this:
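ELISA read-out of PGE2 from human umbilical vein endothelial cells co-cultured with peripheral blood mononuclear cells under LPS, 24 h post-dose. Gain or loss of signal scored relative to DMSO baseline.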

Read-out in test [14]: Macrophage colony-stimulating factor (MCSF), CSF1 (gene 1435)
The test can be described thus: BSK_LPS_MCSF: BioMAP Diversity Plus: LPS Assay for Macrophage colony-stimulating factor (MCSF) Biomarker Activity (AID 2283083). Particulars: primary human HUVEC with PBMC; actives raise or lower the signal. In short, it runs like this:
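HUVEC + PBMC co-culture (human primary), 24 h post-dose; M-CSF by ELISA; gain/loss of signal fitted bidirectionally vs DMSO baseline.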

Read-out in test [15]: Tissue Factor, F3 (gene 2152)
As to the kind of experiment: BSK_LPS_TissueFactor: BioMAP Diversity Plus: LPS Assay for Tissue Factor Biomarker Activity (AID 2283084). Conditions: primary human HUVEC with PBMC; actives raise or lower the signal. The procedure, abridged:
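HUVEC/PBMC co-culture, LPS-activated; CD142 ELISA read 24 h post-dose; bidirectional curve fit vs DMSO negative control.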

Read-out in test [16]: Tumor necrosis factor (Homo sapiens) (UniProt P01375)
The test can be described thus: BSK_LPS_TNFa: BioMAP Diversity Plus: LPS Assay for Tumour Necrosis Factor alpha (TNFa) Biomarker Activity (AID 2283085).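 As to AC50: TNFa protein level quantified by ELISA in the co-culture.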 Particulars: primary human HUVEC with PBMC; actives raise or lower the signal. The procedure, abridged: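 HUVEC/PBMC co-culture, LPS-stimulated; 24 h post-dose; TNFa by ELISA; gain or loss of signal fitted bidirectionally vs DMSO baseline.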

Read-out in test [17]: Vascular cell adhesion molecule 1 (VCAM1), VCAM1 (gene 7412)
The test can be described thus: BSK_LPS_VCAM1: BioMAP Diversity Plus: LPS Assay for Vascular cell adhesion molecule 1 (VCAM1) Biomarker Activity (AID 2283086). Particulars: primary human HUVEC with PBMC; actives raise or lower the signal. In short, it runs like this:
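ELISA read-out of VCAM-1 at 24 h post-dosing in an LPS-driven HUVEC/PBMC primary human co-culture; gain or loss of signal fitted bidirectionally against DMSO baseline. Cytotoxicity tracked in parallel cultures by SRB total-protein staining.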

Read-out in test [18]: CD38, CD38 (gene 952)
The test can be described thus: BSK_SAg_CD38: BioMAP Diversity Plus: SAg Assay for CD38 Biomarker Activity (AID 2283087). Conditions: primary human HUVEC with PBMC; actives raise or lower the signal. In short, it runs like this:
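Measures CD38 on a human endothelial/PBMC co-culture driven by SEB and TSST-1, 24 h after compound exposure, using ELISA with fluorescence detection; DMSO defines baseline for bidirectional curve fitting.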

Read-out in test [19]: CD40, CD40 (gene 958)
The test can be described thus: BSK_SAg_CD40: BioMAP Diversity Plus: SAg Assay for CD40 Biomarker Activity (AID 2283088). Particulars: primary human HUVEC with PBMC; actives raise or lower the signal. In short, it runs like this:
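HUVEC/PBMC co-culture, 24 h post-dose; CD40 by ELISA, fluorescence intensity; bidirectional fit vs DMSO negative control.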

Read-out in test [20]: CD69, CD69 (gene 969)
As to the kind of experiment: BSK_SAg_CD69: BioMAP Diversity Plus: SAg Assay for CD69 Biomarker Activity (AID 2283089).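 As to AC50: cell surface CD69 protein quantified by ELISA with fluorescence detection.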 Conditions: primary human HUVEC with PBMC; actives raise or lower the signal. The procedure, abridged: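 HUVEC co-cultured with PBMC were dosed with chemical, and CD69 was measured by ELISA with fluorescence read-out 24 h later. Bidirectional curve fitting used DMSO as negative control and activity baseline.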

Chain of E-selectin (Homo sapiens) (P16581 whole entry, looked up): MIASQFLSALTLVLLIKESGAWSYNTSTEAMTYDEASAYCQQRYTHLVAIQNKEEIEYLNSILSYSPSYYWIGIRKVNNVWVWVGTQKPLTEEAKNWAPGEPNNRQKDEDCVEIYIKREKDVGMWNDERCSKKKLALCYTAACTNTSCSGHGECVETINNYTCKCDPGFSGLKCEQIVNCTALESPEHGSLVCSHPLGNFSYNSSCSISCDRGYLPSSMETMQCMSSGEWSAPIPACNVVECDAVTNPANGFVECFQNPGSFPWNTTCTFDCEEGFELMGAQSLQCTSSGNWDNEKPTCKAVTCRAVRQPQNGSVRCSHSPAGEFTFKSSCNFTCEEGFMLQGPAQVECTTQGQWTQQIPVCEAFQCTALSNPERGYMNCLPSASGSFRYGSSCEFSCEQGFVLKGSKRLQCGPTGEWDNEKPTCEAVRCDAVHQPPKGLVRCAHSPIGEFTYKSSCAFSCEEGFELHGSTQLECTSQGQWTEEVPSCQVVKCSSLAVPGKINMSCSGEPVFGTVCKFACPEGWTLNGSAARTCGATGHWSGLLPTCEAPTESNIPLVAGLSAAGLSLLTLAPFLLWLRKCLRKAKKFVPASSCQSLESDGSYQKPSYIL
Chain of Tumor necrosis factor (Homo sapiens) (P01375 whole entry, looked up): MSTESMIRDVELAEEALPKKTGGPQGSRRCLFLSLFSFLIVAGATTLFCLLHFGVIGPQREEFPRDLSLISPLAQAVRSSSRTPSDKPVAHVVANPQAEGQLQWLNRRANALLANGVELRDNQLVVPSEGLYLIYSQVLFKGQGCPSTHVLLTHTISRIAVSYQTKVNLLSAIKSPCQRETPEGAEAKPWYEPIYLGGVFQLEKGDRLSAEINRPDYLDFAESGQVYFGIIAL

On to `CNC(=O)ON=C(SC)C(=O)N(C)C`, for which the result in test [1], in [2], in [3], in test [4], in [5] and in test [6] was inactive. Also, the outcome in test [7], in test [8], in test [9], in [10], in [11] and in test [12] was inactive. The outcome in test [13], in test [14], in test [15], in [16], in [18] and in test [19] was inactive. In addition, in test [20], the outcome was inactive. Moreover, in test [17], the concentration at half-maximal activity (AC50) is 10.2 µM (active).

For `O=[N+]([O-])c1cc(C(F)(F)F)c(Cl)c([N+](=O)[O-])c1Nc1ncc(C(F)(F)F)cc1Cl`, the AC50 was 867 nM (active) and 6.33 µM (active) in test [1]; 588 nM (active) and 11.3 µM (active) in test [2]; 7.7 µM (active) in [3]; 1.71 µM (active) and 15.5 µM (active) in test [4]; 991 nM (active) and 5.6 µM (active) in test [5]; 1.37 µM (active) and 7.61 µM (active) in [6]. For the same compound, the concentration at half-maximal activity (AC50) is 1.44 µM (active) and 6.49 µM (active) in [7]; 1.55 µM (active) and 3.22 µM (active) in test [8]; 2.33 µM (active) and 3.94 µM (active) in [9]; 2 µM (active) and 3.96 µM (active) in test [10]; 1.35 µM (active) and 2.31 µM (active) in test [11]; 1.52 µM (active) and 3.74 µM (active) in test [12]. For the same compound, the AC50 in [13] is 7.89 µM (active) and 3.71 µM (active); in [14] it was 1.49 µM (active) and 2.86 µM (active); in test [15] it was 1.44 µM (active) and 2.17 µM (active); in [16], 1.81 µM (active); in test [17], 1.5 µM (active) and 2.05 µM (active); in test [18], 1.35 µM (active) and 2.58 µM (active). Further, the AC50 in test [20] is 1.91 µM (active) and 3.73 µM (active). Moreover, the outcome in test [3] and in [16] was inactive.

As for `O=C(O)c1cc(Oc2ccc(C(F)(F)F)cc2Cl)ccc1[N+](=O)[O-]`, the outcome in [1], in [2], in test [3], in [4], in test [5] and in test [6] was inactive. Further, the result in [7], in [8], in test [9], in test [10], in test [11] and in test [12] was inactive. Further, the result in [14], in test [15], in test [16], in [17], in test [18] and in test [19] was inactive. Further, the result in [20] was inactive. Also, in test [13], the AC50 was 16.4 µM (active).
